Results on twelve compounds are retold here after PubChem BioAssay (EPA / NIEHS).

Calls of active or inactive are those of the source. How the source made its calls: active means hit-call score of the fitted dose curve at least 0.9, where 1 is the maximum; inactive means score below 0.9.

Assay [1] is described as follows: ATG_CRE_CIS: Attagene CIS-FACTORIAL HepG2 Assay for human cAMP Responsive Element (CRE) binding protein 3 (AID 2282926). The conditions noted are these: HepG2 CRE cis-reporter, Attagene multiplexed mRNA; actives raise or lower the signal. A digest of the protocol:
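Transfected HepG2 were treated for 24 hours, then RNA was extracted and reporter cDNA amplified with sequence-specific primers. Labelled fragments were separated by capillary electrophoresis, and the CRE signal was fitted bidirectionally with DMSO as baseline.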

In assay [2] the target is CCAAT/enhancer-binding protein beta (Homo sapiens) (UniProt P17676). The experiment in a line: ATG_C_EBP_CIS: Attagene CIS-FACTORIAL HepG2 Assay for human CCAAT/Enhancer Binding Protein (C/EBP) beta (AID 2282927). The conditions noted are these: HepG2 Attagene cis-factorial transcription factor reporter; actives raise or lower the signal. A digest of the protocol:
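HepG2, transient MRTU transfection, 24 h treatment. RT-PCR plus CE fluorescence; DMSO negative control, bidirectional fit.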

Assay [3] can be described thus: ATG_CMV_CIS: Attagene CIS-FACTORIAL HepG2 Assay for human CMV (Internal Marker) (AID 2282928).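 Further: endpoint acts as a background internal control marker rather than a target.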 The conditions noted are these: HepG2 CMV promoter reporter, transcription factor profiling; actives raise or lower the signal. In short, it runs like this: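 Endogenous transcription factor activity read in HepG2 via transfected cis-promoter reporter units. After 24 h dosing, reporter mRNA measured by RT-PCR/capillary electrophoresis; gain or loss of signal fit relative to DMSO.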

A short description of assay [4]: ATG_DR4_LXR_CIS: Attagene CIS-FACTORIAL HepG2 Assay for human Liver X Receptor (LXR), DR4 submotif (AID 2282929). The conditions noted are these: HepG2 Attagene DR4 cis-reporter, mRNA transcription; actives raise or lower the signal. A digest of the protocol: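 DR4 cis-reporter in HepG2, 24 h exposure. Detection: RT-PCR, 6-FAM labelling, CE fragment analysis. Endpoint fitted bidirectionally, DMSO = baseline.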

Assay [5] has as its target Aryl hydrocarbon receptor (Homo sapiens) (UniProt P35869). Nature of the assay: ATG_Ahr_CIS: Attagene CIS-FACTORIAL HepG2 Assay for human Aryl Hydrocarbon Receptor (Ahr) (AID 2282930). The conditions noted are these: HepG2 AhR cis-factorial reporter transcription; actives raise or lower the signal. A digest of the protocol:
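Endogenous factor activity is tracked through cis-promoter reporter units transfected into HepG2 cells. Transcript levels at 24 h are read by fluorescent RT-PCR and capillary electrophoresis, with activity in either direction scored relative to DMSO.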

The nature of assay [6]: ATG_AP_1_CIS: Attagene CIS-FACTORIAL HepG2 Assay for human Activator Protein 1 (AP-1) (AID 2282931). The conditions noted are these: HepG2 Attagene cis-factorial AP-1 reporter mRNA; actives raise or lower the signal. A digest of the protocol:
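Cis-regulated reporter units transiently expressed in HepG2 report endogenous transcription-factor activity. Signal: reporter mRNA at 24 h, via RT-PCR and fluorescent capillary electrophoresis. Endpoint derived by bidirectional fitting, DMSO as negative control.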

Assay [7] can be described thus: ATG_AP_2_CIS: Attagene CIS-FACTORIAL HepG2 Assay for human Activator Protein 2 (AP-2) (AID 2282932). The conditions noted are these: HepG2 AP-2 cis-reporter, Attagene transcription factor profiling; actives raise or lower the signal. In short, it runs like this:
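Multiplexed mRNA reporter assay in HepG2: cis-regulated units report endogenous factor activity after 24 h treatment. Fluorescence from capillary electrophoresis of RT-PCR products gives the signal, with DMSO as baseline.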

Assay [8] is described as follows: ATG_BRE_CIS: Attagene CIS-FACTORIAL HepG2 Assay for human Bone Morphogenetic Protein (BMP) Response Element (BRE) (AID 2282933). The conditions noted are these: HepG2 BMP response element reporter, Attagene transcription factor profiling; actives raise or lower the signal. In short, it runs like this: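 HepG2 cells transiently transfected with CIS reporter units (endogenous TF activity, BMP response element), dosed 24 h. Reporter mRNA quantified by RT-PCR, fluorescent labelling and capillary electrophoresis; bidirectional fit vs DMSO baseline.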

The target of assay [9] is Retinoic acid receptor alpha (Homo sapiens) (UniProt P10276). Nature of the assay: ATG_DR5_RAR_CIS: Attagene CIS-FACTORIAL HepG2 Assay for human Retinoic Acid Receptor Alpha (RARE), DR5 submotif (AID 2282934).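 On AC50: reporter responds to endogenous RAR alpha beta and gamma in HepG2 not RARA alone.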 The conditions noted are these: HepG2 Attagene cis-factorial RARE DR5 reporter, mRNA; actives raise or lower the signal. A digest of the protocol: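 After 24 h of chemical exposure, transiently transfected HepG2 cells were lysed for total RNA; the DR5-regulated reporter transcript was quantified via RT-PCR and capillary electrophoresis, with activity fitted bidirectionally against DMSO.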
Chain of Retinoic acid receptor alpha (Homo sapiens) (P10276 whole entry, looked up): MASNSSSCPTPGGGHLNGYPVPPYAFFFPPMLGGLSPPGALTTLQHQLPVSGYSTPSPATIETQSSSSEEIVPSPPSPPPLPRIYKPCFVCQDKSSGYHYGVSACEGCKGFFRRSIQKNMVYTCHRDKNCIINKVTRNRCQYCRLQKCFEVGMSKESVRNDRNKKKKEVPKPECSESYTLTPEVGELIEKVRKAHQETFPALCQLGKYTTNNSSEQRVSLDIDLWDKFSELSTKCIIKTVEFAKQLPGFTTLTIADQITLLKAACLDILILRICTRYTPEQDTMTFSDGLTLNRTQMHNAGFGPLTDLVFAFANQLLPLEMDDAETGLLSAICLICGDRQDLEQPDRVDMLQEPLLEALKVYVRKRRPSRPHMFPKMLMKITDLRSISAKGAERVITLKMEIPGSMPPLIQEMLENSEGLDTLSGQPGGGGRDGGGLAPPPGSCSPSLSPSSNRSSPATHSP

Assay [10] addresses Transcription factor E2F1 (Homo sapiens) (UniProt Q01094). The experiment in a line: ATG_E2F_CIS: Attagene CIS-FACTORIAL HepG2 Assay for human E2F Transcription Factor 1 (AID 2282935). The conditions noted are these: HepG2 Attagene cis-reporter, E2F reporter RNA transcripts; actives raise or lower the signal. In short, it runs like this: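 Measures reporter transcript levels via RT-PCR with capillary electrophoresis detection in HepG2 cells harboring cis-regulated reporter units; 24 h post-dose; bidirectional curve fitting with DMSO as baseline.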

Assay [11] is described as follows: ATG_M_61_CIS: Attagene CIS-FACTORIAL HepG2 Assay for M61 Transcription Factor (Internal Marker) (AID 2282937). The conditions noted are these: HepG2 Attagene CIS-FACTORIAL M61 internal marker reporter; actives raise or lower the signal. In short, it runs like this: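 Background-control endpoint: HepG2 cells with cis-regulated reporter constructs, 24 h exposure, reporter mRNA detected via fluorescent primer extension and capillary electrophoresis; values from bidirectional fitting with DMSO baseline.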

Assay [12] is described as follows: ATG_EGR_CIS: Attagene CIS-FACTORIAL HepG2 Assay for human Early Growth Response 1 (EGR1) (AID 2282938). The conditions noted are these: HepG2 Attagene CIS-FACTORIAL EGR reporter mRNA; actives raise or lower the signal. A digest of the protocol: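 Endpoint derived by bidirectional fitting versus DMSO vehicle. Method: cis-promoter reporter units transfected into HepG2, 24 h dosing, RNA isolation, RT-PCR with 6-FAM primer extension and HpaI digestion, then capillary electrophoresis fluorescence detection.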

Assay [13] in a line: ATG_E_Box_CIS: Attagene CIS-FACTORIAL HepG2 Assay for human Enhancer Box (E-box) (AID 2282936). The conditions noted are these: HepG2 E-box cis-reporter transcription, actives raise or lower the signal. In short, it runs like this: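 First, HepG2 cells receive multiple cis-regulated reporter constructs by transient transfection. Next, chemicals are applied for 24 h. Finally, reporter mRNA is quantified via RT-PCR and capillary electrophoresis, with DMSO as baseline.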

Chain of Transcription factor E2F1 (Homo sapiens) (Q01094 whole entry, looked up): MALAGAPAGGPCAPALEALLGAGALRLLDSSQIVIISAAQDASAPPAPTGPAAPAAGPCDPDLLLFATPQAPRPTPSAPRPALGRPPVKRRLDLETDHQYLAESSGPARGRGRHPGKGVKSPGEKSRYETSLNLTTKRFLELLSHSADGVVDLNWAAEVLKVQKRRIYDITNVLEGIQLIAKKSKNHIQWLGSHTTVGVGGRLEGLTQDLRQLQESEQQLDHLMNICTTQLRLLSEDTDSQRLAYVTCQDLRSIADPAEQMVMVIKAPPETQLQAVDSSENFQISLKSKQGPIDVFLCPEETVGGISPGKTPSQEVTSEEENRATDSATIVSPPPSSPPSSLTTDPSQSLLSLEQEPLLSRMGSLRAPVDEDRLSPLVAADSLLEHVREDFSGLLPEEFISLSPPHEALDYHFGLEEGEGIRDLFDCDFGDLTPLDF
Chain of Aryl hydrocarbon receptor (Homo sapiens) (P35869 whole entry, looked up): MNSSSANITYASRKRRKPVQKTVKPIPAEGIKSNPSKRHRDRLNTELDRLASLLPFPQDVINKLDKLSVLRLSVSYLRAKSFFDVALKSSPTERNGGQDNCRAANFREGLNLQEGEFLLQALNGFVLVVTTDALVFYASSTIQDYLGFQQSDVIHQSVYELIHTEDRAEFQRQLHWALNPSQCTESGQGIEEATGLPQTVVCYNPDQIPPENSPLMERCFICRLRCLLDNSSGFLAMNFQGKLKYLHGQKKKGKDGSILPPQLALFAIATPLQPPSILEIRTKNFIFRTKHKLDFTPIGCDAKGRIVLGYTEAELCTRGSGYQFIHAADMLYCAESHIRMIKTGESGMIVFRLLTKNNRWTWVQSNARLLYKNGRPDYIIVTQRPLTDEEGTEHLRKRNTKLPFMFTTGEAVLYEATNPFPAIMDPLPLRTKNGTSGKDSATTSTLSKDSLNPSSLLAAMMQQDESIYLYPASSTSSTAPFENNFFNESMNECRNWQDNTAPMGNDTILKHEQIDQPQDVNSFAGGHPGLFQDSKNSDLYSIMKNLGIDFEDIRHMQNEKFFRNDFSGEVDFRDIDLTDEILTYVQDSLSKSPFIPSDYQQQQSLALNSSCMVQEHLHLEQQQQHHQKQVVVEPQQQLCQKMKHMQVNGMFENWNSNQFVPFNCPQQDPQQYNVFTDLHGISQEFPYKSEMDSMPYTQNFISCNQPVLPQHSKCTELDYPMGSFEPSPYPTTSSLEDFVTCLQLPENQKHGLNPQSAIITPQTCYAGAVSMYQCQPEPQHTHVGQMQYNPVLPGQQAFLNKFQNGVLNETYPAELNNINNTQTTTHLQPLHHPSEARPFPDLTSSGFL
Chain of CCAAT/enhancer-binding protein beta (Homo sapiens) (P17676 whole entry, looked up): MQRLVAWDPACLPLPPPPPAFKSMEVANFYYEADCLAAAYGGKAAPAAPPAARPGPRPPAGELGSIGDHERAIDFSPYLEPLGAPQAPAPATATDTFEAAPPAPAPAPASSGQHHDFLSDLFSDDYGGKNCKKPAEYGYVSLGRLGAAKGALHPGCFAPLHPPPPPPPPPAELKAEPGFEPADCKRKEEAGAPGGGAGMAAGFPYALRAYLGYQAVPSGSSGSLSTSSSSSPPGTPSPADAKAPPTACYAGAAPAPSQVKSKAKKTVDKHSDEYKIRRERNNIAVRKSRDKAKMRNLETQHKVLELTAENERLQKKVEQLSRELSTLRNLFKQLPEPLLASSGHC

For orientation: AC50 means the concentration giving half of the maximal activity seen. Consider `CCCCCCCCCCCCN(C)C`, for which the result in assay [1], in assay [2], in assay [5], in [6], in assay [8] and in assay [10] was inactive. Besides, the compound was classed as inactive in assay [11]. Also, the AC50 in assay [3] is 33.4 µM (active); in [4], 50.9 µM (active); in [7] it was 33.4 µM (active); in assay [9], 57.4 µM (active); in [12], 53.9 µM (active).

In the case of `c1ccc2c(c1)Oc1ccccc1O2`, the compound was classed as inactive in assay [1], in [2], in [3], in assay [4], in assay [6] and in assay [7]. Also, the compound was classed as inactive in assay [8], in assay [9], in assay [10], in assay [13], in assay [11] and in [12]. Also, the AC50 in assay [5] is 0.667 µM (active).

As for `CC(O)(CS(=O)(=O)c1ccc(F)cc1)C(=O)Nc1ccc(C#N)c(C(F)(F)F)c1` (stereo unspecified), the compound was called inactive in assay [1], in assay [2], in assay [3], in assay [4], in assay [5] and in assay [6]. Moreover, the result in assay [7], in assay [9], in [13], in [11] and in [12] was inactive. Besides, the AC50 in [8] is 98.5 µM (active).

As to `O=[N+]([O-])c1c2ccccc2cc2ccccc12`, the result in assay [1], in [2], in [3], in [4], in [5] and in assay [6] was inactive. The result in [7], in assay [8], in assay [9], in assay [13], in assay [11] and in assay [12] was inactive.

Turning to `O=S(=O)(Oc1ccc(Cl)cc1)c1ccc(Cl)cc1`, the result in [1], in assay [2], in assay [5], in assay [7], in assay [8] and in [9] was inactive. Besides, the outcome in [13], in [11] and in [12] was inactive. The AC50 in assay [3] was 49 µM (active); in assay [4], 34.9 µM (active); in [6] it was 32.6 µM (active).

Regarding `CCCCC(CC)C(=O)Cl` (stereo unspecified), the compound was called inactive in assay [1], in assay [2], in assay [3], in assay [4], in assay [5] and in [6]. Besides, the compound was classed as inactive in [7], in [8], in assay [9], in assay [10], in [13] and in [11]. Also, the result in assay [12] was inactive.

With `O=[N+]([O-])c1cc([As](=O)(O)O)ccc1O`, the outcome in assay [1], in assay [2], in [3], in [4], in assay [5] and in assay [6] was inactive. For the same compound, the compound was called inactive in [7], in assay [8], in [9], in assay [10], in assay [11] and in assay [12].

As to `BrCc1ccc(Br)cc1`, the compound was called inactive in assay [1], in assay [2], in assay [3], in assay [4], in assay [6] and in assay [7]. Also, the call in assay [8], in [9], in assay [10], in assay [11] and in assay [12] was inactive. For the same compound, in [5], the AC50 is 60.9 µM (active).

As for `O=C(NC(=O)c1c(F)cccc1F)Nc1ccc(Cl)cc1`, the call in assay [1], in assay [2], in assay [3], in [4], in [6] and in assay [7] was inactive. Besides, the compound was classed as inactive in assay [8], in [9], in assay [13], in [11] and in assay [12]. Besides, the AC50 in assay [5] is 19.6 µM (active).

For the compound `c1cc[c]([Sb]([c]2ccccc2)[c]2ccccc2)cc1`, the compound was classed as inactive in assay [1], in assay [2], in assay [5], in assay [7], in assay [8] and in assay [9]. Besides, the outcome in assay [13], in assay [11] and in [12] was inactive. Moreover, the AC50 was 64.8 µM (active) in assay [3], 9.64 µM (active) in [4] and 68.5 µM (active) in assay [6].

As to `C=CC(=O)[O][Sn]([CH2]CCC)([CH2]CCC)[CH2]CCC`, the AC50 in assay [1] is 0.412 µM (active); in [4] it was 0.607 µM (active); in assay [5] it was 0.704 µM (active); in [6], 0.128 µM (active); in assay [8] it was 0.217 µM (active); in assay [9] it was 0.0229 µM (active). The AC50 in assay [12] was 0.412 µM (active). Also, the result in [2], in assay [3], in assay [7], in [10] and in assay [11] was inactive.

In the case of `CCCCCCCCCCCCCCC(Br)C(=O)O` (stereo unspecified), the compound was classed as inactive in [1], in assay [3], in assay [5] and in assay [8]. Also, the AC50 was 179 µM (active) in assay [2]; 27.4 µM (active) in [4]; 173 µM (active) in assay [6]; 100 µM (active) in assay [7]; 26.9 µM (active) in assay [9]; 108 µM (active) in assay [10]. In addition, the results for the AC50 in assay [11] and in [12] were 183 µM (active) and 146 µM (active), respectively.
